# Measurements reported in publication PMC7862700, “An all-to-all approach to the identification of sequence-specific readers for epigenetic DNA modifications on cytosine”.
# Legend:
# Experiment in all cases: DAPPL (digital affinity profiling via proximity ligation, sequencing); 10 mM Tris-HCl pH 7.5, 50 mM NaCl, 1 mM DTT, 4% glycerol, room temperature, 30 min; GST-TFs on glutathione beads, 16-mer random dsDNA library, 0.1% formaldehyde crosslink after washing; high values mean tight binding
# FLI1 = target: T1, FLI1 (Homo sapiens, UniProt Q01543 1-452); conditions: protein: recombinant; tags: N-terminal GST; dsDNA, one strand shown
# T1 sequence: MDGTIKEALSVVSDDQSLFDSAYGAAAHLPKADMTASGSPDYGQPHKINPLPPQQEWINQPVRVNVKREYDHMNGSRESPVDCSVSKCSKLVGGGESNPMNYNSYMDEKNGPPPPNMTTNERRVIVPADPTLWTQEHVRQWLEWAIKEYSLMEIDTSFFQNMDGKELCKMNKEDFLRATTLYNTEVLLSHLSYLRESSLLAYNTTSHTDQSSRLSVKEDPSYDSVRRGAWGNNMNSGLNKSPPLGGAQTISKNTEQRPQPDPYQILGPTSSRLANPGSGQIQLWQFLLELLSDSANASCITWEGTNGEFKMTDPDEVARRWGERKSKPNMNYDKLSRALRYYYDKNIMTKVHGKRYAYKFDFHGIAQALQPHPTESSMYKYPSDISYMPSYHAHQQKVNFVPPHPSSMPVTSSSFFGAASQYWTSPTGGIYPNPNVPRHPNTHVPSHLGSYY
# Method in brief: (§1)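 Binding signal is each hexamer's read frequency for a factor divided by its frequency in the tag-only sample. The factors were GST-fused human transcription factors from yeast, captured on glutathione beads, DNA-barcoded and pooled with that sample. Pools were incubated with 200 nmole of a random double-stranded 16-mer DNA library in Tris/NaCl/DTT/glycerol buffer at room temperature for 30 min, then washed, crosslinked with 0.1% formaldehyde, proximity-ligated with BsaI/T4 ligase (1 h, 37 °C), PCR-amplified and sequenced on an Illumina NextSeq500.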
# GABPA = target: T2, GABPA (Homo sapiens, UniProt Q06546 1-454); conditions: protein: recombinant; tags: N-terminal GST; dsDNA, one strand shown
# T2 sequence: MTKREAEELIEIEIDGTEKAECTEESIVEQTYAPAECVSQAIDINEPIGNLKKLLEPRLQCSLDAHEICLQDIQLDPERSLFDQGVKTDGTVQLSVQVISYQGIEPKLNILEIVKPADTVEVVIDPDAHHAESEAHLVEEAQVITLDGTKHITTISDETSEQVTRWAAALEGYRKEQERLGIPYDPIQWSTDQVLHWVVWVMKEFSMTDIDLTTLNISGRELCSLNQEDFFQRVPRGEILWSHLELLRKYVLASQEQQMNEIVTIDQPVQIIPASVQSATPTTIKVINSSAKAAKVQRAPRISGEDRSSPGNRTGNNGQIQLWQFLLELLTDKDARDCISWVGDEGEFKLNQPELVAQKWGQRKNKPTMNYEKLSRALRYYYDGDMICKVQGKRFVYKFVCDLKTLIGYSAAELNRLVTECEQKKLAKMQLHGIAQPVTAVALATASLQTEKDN
# Method in brief: as §1
# ERG = target: T3, ERG (Homo sapiens, UniProt P11308 1-479); conditions: protein: recombinant; tags: N-terminal GST; dsDNA, one strand shown
# T3 sequence: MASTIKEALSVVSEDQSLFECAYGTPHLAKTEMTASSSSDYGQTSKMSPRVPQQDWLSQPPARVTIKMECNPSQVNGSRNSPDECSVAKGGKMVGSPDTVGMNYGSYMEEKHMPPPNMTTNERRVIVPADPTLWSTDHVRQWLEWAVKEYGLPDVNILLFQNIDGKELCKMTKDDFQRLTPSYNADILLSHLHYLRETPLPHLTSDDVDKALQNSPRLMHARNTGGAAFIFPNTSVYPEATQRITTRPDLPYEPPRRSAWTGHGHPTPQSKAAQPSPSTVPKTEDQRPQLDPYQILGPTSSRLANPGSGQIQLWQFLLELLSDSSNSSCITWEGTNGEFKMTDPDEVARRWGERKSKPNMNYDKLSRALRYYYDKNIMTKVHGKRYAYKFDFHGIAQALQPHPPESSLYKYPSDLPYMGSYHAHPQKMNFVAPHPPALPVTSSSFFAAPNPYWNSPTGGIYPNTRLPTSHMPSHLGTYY
# Method in brief: as §1
# ELF1 = ELF1 (Homo sapiens, UniProt P32519 1-619); conditions: protein: recombinant; tags: N-terminal GST; dsDNA, one strand shown
# Method in brief: as §1
# SPI1 = SPI1 (Homo sapiens, UniProt P17947 1-270); conditions: protein: recombinant; tags: N-terminal GST; dsDNA, one strand shown
# Method in brief: as §1
# SPIB = SPIB (Homo sapiens, UniProt Q01892 1-262); conditions: protein: recombinant; tags: N-terminal GST; dsDNA, one strand shown
# Method in brief: as §1
# ELK3 = target: T4, ELK3 (Homo sapiens, UniProt P41970 1-407); conditions: protein: recombinant; tags: N-terminal GST; dsDNA, one strand shown
# T4 sequence: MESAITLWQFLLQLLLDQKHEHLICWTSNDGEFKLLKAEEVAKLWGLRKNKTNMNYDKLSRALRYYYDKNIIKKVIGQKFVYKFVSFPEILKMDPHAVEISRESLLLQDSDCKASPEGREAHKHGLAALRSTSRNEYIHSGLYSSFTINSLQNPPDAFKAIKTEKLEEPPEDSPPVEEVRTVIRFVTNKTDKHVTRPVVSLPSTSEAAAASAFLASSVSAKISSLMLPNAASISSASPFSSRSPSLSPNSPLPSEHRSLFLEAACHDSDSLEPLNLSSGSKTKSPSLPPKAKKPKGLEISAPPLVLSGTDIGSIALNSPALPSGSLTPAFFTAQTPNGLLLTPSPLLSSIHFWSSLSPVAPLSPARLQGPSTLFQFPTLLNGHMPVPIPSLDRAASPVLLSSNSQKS
# Method in brief: as §1
# FEV = target: T5, FEV (Homo sapiens, UniProt Q99581 1-238); conditions: protein: recombinant; tags: N-terminal GST; dsDNA, one strand shown
# T5 sequence: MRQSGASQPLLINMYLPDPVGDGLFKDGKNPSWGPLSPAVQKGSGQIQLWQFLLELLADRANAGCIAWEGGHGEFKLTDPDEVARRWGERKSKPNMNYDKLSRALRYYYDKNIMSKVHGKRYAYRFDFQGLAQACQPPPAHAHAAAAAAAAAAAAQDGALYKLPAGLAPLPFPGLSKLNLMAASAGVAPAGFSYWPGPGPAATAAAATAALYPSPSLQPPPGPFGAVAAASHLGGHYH
# Method in brief: as §1
# HSF1 = HSF1 (Homo sapiens, UniProt Q00613 1-529); conditions: protein: recombinant; tags: N-terminal GST; chain copies: 3; dsDNA, one strand shown
# Method in brief: as §1
# ETV2 = target: T6, ETV2 (Homo sapiens, UniProt O00321 1-342); conditions: protein: recombinant; tags: N-terminal GST; dsDNA, one strand shown
# T6 sequence: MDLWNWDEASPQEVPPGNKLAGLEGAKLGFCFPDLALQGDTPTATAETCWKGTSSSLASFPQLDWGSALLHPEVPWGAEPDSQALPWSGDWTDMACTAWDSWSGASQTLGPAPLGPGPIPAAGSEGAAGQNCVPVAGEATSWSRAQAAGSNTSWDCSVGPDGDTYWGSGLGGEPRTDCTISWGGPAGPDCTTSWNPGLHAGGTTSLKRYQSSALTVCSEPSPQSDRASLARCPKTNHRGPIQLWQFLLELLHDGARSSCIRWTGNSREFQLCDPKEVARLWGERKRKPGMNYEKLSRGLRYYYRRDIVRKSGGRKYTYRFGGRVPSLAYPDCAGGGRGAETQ
# Method in brief: as §1
# ELF3 = target: T7, ELF3 (Homo sapiens, UniProt P78545 1-371); conditions: protein: recombinant; tags: N-terminal GST; dsDNA, one strand shown
# T7 sequence: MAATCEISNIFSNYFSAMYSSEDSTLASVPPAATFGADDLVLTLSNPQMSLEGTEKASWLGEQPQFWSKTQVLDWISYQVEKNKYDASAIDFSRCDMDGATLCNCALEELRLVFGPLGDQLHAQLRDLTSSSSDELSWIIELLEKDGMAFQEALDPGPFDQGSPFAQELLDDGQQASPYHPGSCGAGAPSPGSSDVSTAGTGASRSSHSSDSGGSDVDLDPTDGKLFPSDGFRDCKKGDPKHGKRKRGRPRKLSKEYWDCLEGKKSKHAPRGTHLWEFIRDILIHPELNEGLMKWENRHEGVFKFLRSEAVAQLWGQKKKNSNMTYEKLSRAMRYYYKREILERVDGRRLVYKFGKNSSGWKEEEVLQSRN
# Method in brief: as §1
# CRX = CRX (Homo sapiens, UniProt O43186 1-299); conditions: protein: recombinant; tags: N-terminal GST; dsDNA, one strand shown
# Method in brief: as §1
# ETV1 = ETV1 (Homo sapiens, UniProt P50549 1-477); conditions: protein: recombinant; tags: N-terminal GST; dsDNA, one strand shown
# Method in brief: as §1
# ERF = target: T8, ERF (Homo sapiens, UniProt P50548 1-548); conditions: protein: recombinant; tags: N-terminal GST; dsDNA, one strand shown
# T8 sequence: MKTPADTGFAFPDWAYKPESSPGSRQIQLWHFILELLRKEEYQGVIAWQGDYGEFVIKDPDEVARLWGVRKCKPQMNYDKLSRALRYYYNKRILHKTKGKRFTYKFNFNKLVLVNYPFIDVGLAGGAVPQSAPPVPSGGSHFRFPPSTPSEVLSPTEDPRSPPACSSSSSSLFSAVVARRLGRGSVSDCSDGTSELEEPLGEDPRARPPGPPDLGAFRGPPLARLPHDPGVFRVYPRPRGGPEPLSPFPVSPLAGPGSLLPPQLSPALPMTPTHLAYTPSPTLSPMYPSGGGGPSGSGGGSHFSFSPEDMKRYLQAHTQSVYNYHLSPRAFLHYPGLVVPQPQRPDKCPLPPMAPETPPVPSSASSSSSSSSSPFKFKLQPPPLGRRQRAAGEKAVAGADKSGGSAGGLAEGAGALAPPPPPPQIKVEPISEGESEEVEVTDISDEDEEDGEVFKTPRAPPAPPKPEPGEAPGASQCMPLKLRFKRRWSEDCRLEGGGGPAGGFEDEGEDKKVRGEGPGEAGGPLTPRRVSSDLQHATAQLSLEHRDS
# Method in brief: as §1
# ETV3L = target: T9, ETV3L (Homo sapiens, UniProt Q6ZN32 1-361); conditions: protein: recombinant; tags: N-terminal GST; dsDNA, one strand shown
# T9 sequence: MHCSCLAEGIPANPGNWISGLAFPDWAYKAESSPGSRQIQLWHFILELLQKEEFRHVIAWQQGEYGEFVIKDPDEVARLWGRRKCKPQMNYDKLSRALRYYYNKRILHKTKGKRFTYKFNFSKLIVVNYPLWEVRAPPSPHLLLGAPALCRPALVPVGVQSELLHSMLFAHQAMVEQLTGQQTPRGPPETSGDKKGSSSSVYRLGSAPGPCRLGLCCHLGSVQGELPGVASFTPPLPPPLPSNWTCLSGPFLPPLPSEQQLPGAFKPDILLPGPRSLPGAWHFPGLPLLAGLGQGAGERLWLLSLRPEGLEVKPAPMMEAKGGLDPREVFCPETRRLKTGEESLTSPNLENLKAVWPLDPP
# Method in brief: as §1
# ETV3 = target: T10, ETV3 (Homo sapiens, UniProt P41162-2 1-143); conditions: protein: recombinant; tags: N-terminal GST; dsDNA, one strand shown
# T10 sequence: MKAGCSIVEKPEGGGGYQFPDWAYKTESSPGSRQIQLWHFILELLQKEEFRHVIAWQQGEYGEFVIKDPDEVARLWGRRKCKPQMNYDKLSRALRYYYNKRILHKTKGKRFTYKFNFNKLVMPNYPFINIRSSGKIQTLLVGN
# Method in brief: as §1
# ETV6 = ETV6 (Homo sapiens, UniProt P41212 1-452); conditions: protein: recombinant; tags: N-terminal GST; dsDNA, one strand shown
# Method in brief: as §1
# SPIB, sequence (Q01892 whole entry): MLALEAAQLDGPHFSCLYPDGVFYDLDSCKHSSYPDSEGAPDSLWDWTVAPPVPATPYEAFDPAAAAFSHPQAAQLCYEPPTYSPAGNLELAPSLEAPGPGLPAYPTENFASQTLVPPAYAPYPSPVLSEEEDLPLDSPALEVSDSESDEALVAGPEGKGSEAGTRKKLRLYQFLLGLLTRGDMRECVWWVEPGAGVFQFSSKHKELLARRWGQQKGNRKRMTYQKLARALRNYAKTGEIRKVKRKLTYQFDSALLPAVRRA
# ETV6, sequence (P41212 whole entry): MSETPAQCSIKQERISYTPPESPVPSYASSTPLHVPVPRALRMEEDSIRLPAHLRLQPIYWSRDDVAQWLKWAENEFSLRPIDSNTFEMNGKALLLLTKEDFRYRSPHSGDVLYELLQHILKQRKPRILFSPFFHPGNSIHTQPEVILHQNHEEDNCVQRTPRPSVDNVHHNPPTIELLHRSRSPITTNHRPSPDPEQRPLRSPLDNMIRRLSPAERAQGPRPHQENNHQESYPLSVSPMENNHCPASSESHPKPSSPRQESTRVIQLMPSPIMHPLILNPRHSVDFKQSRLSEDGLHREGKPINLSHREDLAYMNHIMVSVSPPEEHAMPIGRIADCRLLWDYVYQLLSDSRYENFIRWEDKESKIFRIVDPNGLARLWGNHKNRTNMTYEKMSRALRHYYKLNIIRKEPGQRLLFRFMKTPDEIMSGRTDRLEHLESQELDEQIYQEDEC
# HSF1, sequence (Q00613 whole entry): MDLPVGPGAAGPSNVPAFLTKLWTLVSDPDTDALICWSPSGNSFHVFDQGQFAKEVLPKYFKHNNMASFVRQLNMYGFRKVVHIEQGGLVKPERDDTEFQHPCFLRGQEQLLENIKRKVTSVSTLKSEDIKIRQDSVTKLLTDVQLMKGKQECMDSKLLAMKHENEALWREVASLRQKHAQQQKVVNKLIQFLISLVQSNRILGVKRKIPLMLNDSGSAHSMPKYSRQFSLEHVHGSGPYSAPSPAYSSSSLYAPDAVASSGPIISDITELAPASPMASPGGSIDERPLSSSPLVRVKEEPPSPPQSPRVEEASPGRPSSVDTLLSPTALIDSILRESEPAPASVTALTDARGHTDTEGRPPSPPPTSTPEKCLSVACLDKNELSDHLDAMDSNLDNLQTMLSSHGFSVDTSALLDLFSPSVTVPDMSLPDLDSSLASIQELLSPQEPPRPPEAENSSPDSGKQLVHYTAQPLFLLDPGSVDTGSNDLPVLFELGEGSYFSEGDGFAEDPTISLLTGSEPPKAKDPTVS
# ETV1, sequence (P50549 whole entry): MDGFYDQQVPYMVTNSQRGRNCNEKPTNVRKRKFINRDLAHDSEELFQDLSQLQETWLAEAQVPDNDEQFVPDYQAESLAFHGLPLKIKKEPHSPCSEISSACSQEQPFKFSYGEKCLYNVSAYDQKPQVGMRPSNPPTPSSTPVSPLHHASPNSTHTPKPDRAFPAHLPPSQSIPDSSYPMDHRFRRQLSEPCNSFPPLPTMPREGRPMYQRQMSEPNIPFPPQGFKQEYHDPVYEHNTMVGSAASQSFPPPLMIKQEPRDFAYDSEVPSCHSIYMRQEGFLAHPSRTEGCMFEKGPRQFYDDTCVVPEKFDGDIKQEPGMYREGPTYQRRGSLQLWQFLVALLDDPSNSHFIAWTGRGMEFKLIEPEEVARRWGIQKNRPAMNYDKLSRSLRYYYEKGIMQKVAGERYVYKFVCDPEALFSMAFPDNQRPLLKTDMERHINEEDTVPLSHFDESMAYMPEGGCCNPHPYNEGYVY
# ELF1, sequence (P32519 whole entry): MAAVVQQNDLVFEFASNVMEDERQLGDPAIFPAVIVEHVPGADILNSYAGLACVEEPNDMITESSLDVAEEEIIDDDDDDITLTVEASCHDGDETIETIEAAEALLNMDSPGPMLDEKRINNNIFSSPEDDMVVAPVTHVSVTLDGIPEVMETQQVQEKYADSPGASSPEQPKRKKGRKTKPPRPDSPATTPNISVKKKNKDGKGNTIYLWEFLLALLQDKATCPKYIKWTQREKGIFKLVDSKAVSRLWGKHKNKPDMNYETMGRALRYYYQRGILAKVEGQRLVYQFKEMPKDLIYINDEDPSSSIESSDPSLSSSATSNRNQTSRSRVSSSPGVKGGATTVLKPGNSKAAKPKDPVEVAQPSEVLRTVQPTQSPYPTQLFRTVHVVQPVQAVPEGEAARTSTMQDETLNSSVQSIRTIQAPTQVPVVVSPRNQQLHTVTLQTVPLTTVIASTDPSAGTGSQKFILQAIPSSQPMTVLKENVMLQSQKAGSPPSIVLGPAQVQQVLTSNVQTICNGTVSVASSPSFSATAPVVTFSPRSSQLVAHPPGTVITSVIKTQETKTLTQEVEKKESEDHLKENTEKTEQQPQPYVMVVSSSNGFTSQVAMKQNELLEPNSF
# CRX, sequence (O43186 whole entry): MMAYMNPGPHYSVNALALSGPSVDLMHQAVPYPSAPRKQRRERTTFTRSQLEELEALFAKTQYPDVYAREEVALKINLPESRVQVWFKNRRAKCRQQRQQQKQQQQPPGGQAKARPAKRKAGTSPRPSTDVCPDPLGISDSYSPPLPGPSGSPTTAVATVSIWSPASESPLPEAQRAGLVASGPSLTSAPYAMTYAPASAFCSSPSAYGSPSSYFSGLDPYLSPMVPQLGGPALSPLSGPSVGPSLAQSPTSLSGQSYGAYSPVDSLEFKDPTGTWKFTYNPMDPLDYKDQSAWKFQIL
sequence,measurement,setting,value
TCTGGA,binding signal,FLI1,"1.02 fold enrichment (6-mer frequency, TF over GST control)"
same,binding signal,GABPA,"1.05 fold enrichment (6-mer frequency, TF over GST control)"
same,binding signal,ERG,"1.04 fold enrichment (6-mer frequency, TF over GST control)"
same,binding signal,ELF1,"1.01 fold enrichment (6-mer frequency, TF over GST control)"
same,binding signal,SPI1,"1.01 fold enrichment (6-mer frequency, TF over GST control)"
same,binding signal,SPIB,"1.01 fold enrichment (6-mer frequency, TF over GST control)"
same,binding signal,ELK3,"1.2 fold enrichment (6-mer frequency, TF over GST control)"
same,binding signal,FEV,"1.08 fold enrichment (6-mer frequency, TF over GST control)"
same,binding signal,HSF1,"3.75 fold enrichment (6-mer frequency, TF over GST control)"
same,binding signal,ETV2,"1.15 fold enrichment (6-mer frequency, TF over GST control)"
same,binding signal,ELF3,"1.06 fold enrichment (6-mer frequency, TF over GST control)"
same,binding signal,CRX,"1.72 fold enrichment (6-mer frequency, TF over GST control)"
same,binding signal,ETV1,"1.2 fold enrichment (6-mer frequency, TF over GST control)"
same,binding signal,ERF,"1.06 fold enrichment (6-mer frequency, TF over GST control)"
same,binding signal,ETV3L,"1.1 fold enrichment (6-mer frequency, TF over GST control)"
same,binding signal,ETV3,"1.05 fold enrichment (6-mer frequency, TF over GST control)"
same,binding signal,ETV6,"1.07 fold enrichment (6-mer frequency, TF over GST control)"
